# Assay outcomes as filed in PubChem.
# KKLEB cytotox: cytotoxicity in KKLEB CF airway cells, primary screen, cytotoxicity control for CF NF-kB inhibitor project, cell-based, uHTS, fluorescence assay plates; KKLEB CF airway cells viability, ATPlite luminescence, overnight; stronger effect = lower value; cells stimulated with P. aeruginosa culture filtrate; activity change (cytotoxicity), % at 5 µM; 360,000 compounds, 0.36% hits; AID 602141, 2011;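 active means corrected activity change at or below -50% at 5 µM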
# CF NFkB inh: inhibitors of PAF-induced NF-kB signaling, primary screen, cell-based, GFP fluorescence, uHTS. KKLEB NF-kB-GFP reporter, GFP fluorescence overnight. inhibition, % at 5 µM. 360,000 compounds, 0.86% hits;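 active means at least 50% inhibition at 5 µM, scaled per plate between neutral and stimulator controls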;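 further: PAF is a Pseudomonas aeruginosa culture filtrate used as stimulus; plate controls were PAF-stimulated DMSO wells for no effect and unstimulated DMSO wells for full effect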
# HIF-2a block: HIF-2a reporter inhibitors, primary screen, luminescence, 786-0 RCC cells; 786-0 RCC cells HIF-2a reporter, luciferase luminescence, overnight; inhibition, % at 18.8 µM; 360,000 compounds, 0.72% hits;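 active means inhibition of the luminescence signal of 40% or more relative to plate controls, in a single-dose primary screen at 18.75 µM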
# TRPM1 prom inh: inhibitors of MITF-dependent TRPM1 promoter reporter, primary screen, cell-based, SK-MEL-5, single point, luciferase; 330,000 compounds, 0.83% hits; inhibition, % at 12.5 µM; SK-MEL-5 TRPM1 promoter luciferase, 24 h;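 active means mean inhibition across replicates of 60% or more, whatever share of single replicates reaches that level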
# Shn3 3UTR inh: reduction of Shn3 3'UTR firefly luciferase signal, primary screen, Schnurri-3 inhibitor project, cell-based, Clone20 osteoblasts, set 2; Clone20 osteoblast Shn3 3'UTR firefly luciferase, 24 h; inhibition, % at 12.5 µM; 360,000 compounds, 0.52% hits; AID 588674, 2011;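 active means mean inhibition of at least 75% with every replicate also reaching 75%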;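 further: 0% = median of neutral control wells and 100% = pilot-screen positive control compound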
# Peg3 promoter: Peg3 promoter-driven luciferase inhibitors, primary screen, cell-based, HeLa, luciferase luminescence; inhibition, % at 20 µM; HeLa PEG-Prom luciferase reporter, overnight; AID 588405, 2011; 360,000 compounds, 1.7% hits;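 active means inhibition of at least 50% at 20 µM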
# Active calls of the source: *; ? = inconclusive; . = not tested or not shown. This is a sample that favours compounds with a hit; in the whole collection about 2.8% have one here.
SMILES,KKLEB cytotox,CF NFkB inh,HIF-2a block,TRPM1 prom inh,Shn3 3UTR inh,Peg3 promoter
COc1ccc(CCN2C(=O)c3[nH]nc(-c4ccccc4O)c3C2c2cccc(Cl)c2)cc1 (stereo not drawn),-7.4,28.1,26.9,33.2,30.4,97.8*
CN(C)CCNC(=O)COc1ccc(C23CC4CC(CC(C4)C2)C3)cc1,-31.5,26.0,8.1,69.5*,-25.0,96.7*
Cc1ccc(S(=O)(=O)N2CCC(NC(=O)OC(C)C)CC2)cc1,10.4,9.6,7.9,20.7,20.3,5.2
COc1cc(Cl)c(C)cc1NC(=O)c1ccccc1NC(=O)CN1CCN(c2ccccn2)CC1,-6.4,11.4,19.4,.,4.0,91.2*
OCCNc1nc(Nc2ccc(Cl)cc2)nc(N2CCCC2)n1,-0.3,-0.4,-10.0,2.3,87.4*,0.8
COc1ccc(CN(C)C(=O)c2cccc(NC(=O)CC3SC(N4CCCCC4)=NC3=O)c2)c(OC)c1 (stereo not drawn),8.4,7.2,-5.5,63.3*,80.0,54.2*
Cc1ccc2c(c1)[C@H]1[C@H](CO2)[C@H](c2ccccc2)[C@]2(C)C(=O)Nc3cc(F)ccc3C(=O)N12,-27.1,26.3,16.1,23.4,37.8,68.2*
O=C(Nc1ccc(NC(=O)c2cc3ccccc3o2)cc1)c1ccc2c(c1)OCCO2,12.4,6.3,36.3,55.0,23.4,77.7*
O=C(COc1ncnc2ccccc12)Nc1cc([N+](=O)[O-])ccc1F,6.4,-17.6,16.2,19.2,16.4,5.0
CC(=O)Nc1ccc(NC2=C/C(=N/S(=O)(=O)c3cccs3)c3ccccc3C2=O)cc1,-32.3,80.8*,18.5,102.0*,96.3*,14.8
CC(C)(C)OC(=O)NCc1ccc(NC(=O)c2nc[nH]c2C(=O)NCCCNC(=O)c2[nH]cnc2C(=O)Nc2ccc(CNC(=O)OC(C)(C)C)cc2)cc1,6.9,40.0,16.0,29.7,9.3,78.3*
Cc1ccc([C@H]2C(C(=O)O)=CC[C@@H](c3ccc4c(c3)OCO4)N2S(=O)(=O)c2ccc(C)cc2)cc1,11.1,-2.2,19.4,3.5,-1.4,7.6
CC(CC(=O)N(CCC1=CCCCC1)c1c(N)n(Cc2ccccc2)c(=O)[nH]c1=O)c1ccccc1 (stereo not drawn),4.7,-11.8,-6.2,?,19.1,87.1*
Cc1cc(S(=O)(=O)ON2C(=O)c3ccccc3C2=O)ccc1F,-8.2,7.6,34.2,43.5,-0.9,61.3*
Cc1nn(CC(=O)Nc2ccc3c(c2)OCO3)c(C)c1Cl,-2.0,-20.0,-61.5,-24.3,-20.4,-86.4
Cc1cc(O)cc(O)c1/C=N/NC(=O)c1ccc2c(c1)OCCO2,-3.1,9.5,-145.4,.,90.7*,-19.5
C=CCCN([C@H](CO)Cc1ccccc1)S(=O)(=O)c1ccccc1Br,8.3,-7.5,-82.7,-21.3,-19.1,-108.2
CN(C(=O)c1cccc(NC(=O)Cc2ccc(NC(=O)C3CCCN(C(=O)CCc4ccccc4)C3)cc2)c1)C1CCC1 (stereo not drawn),-0.6,-0.3,6.7,61.5*,13.7,2.4
O=[N+]([O-])c1cccc(N=Nc2ccc(O)cc2O)c1,-41.0,65.6*,-153.7,-3.5,7.7,-58.8
COc1ccc(C2c3c(ncn(CCN4CCOCC4)c3=N)Oc3ccc4ccccc4c32)cc1 (stereo not drawn),-14.3,-13.6,20.2,59.8,-15.3,60.3*
NC(CCc1ccccc1)c1csc(NC(=O)NCC2CCCCC2)n1 (stereo not drawn),-11.3,8.5,-55.2,.,14.6,98.1*
COCCCN(C(=O)c1ccccc1F)c1nc(-c2ccc(OC)cc2)cs1,-13.0,0.7,-12.9,-1.6,17.1,5.7
COc1cc(OC)c(OC)cc1/C=C1\CCC/C(=C\c2cc(OC)c(OC)cc2OC)C1=O,-7.9,6.7,17.2,29.1,40.1,71.9*
CCC(C)(C)NC(=O)CN(C(=O)CCC(=O)Nc1nccs1)c1ccc2c(c1)OCCO2,-8.3,-2.1,21.5,1.3,26.2,34.6
COc1ccccc1C(CNC(=O)CCNS(=O)(=O)c1ccc(Br)cc1)N1CCCC1 (stereo not drawn),-3.9,21.3,8.6,9.5,-10.0,-18.4
SMILES,KKLEB cytotox,CF NFkB inh,HIF-2a block,TRPM1 prom inh,Shn3 3UTR inh,Peg3 promoter
O=C(CCl)Nc1c(C(=O)Nc2ccc3c(c2)OCCO3)oc2ccccc12,-31.4,19.8,-52.3,-13.8,94.7*,98.3*
CC1c2ccsc2CCN1S(=O)(=O)c1cccs1 (stereo not drawn),3.7,2.1,17.0,-7.5,10.3,21.0
COc1ccccc1NC(=O)Nc1nc(C(N)Cc2ccc(Cl)cc2)cs1 (stereo not drawn),-6.8,5.7,10.9,.,7.6,106.2*
CC1C(=O)Nc2ccc(S(=O)(=O)N3CCCCCC3)cc21 (stereo not drawn),8.0,-8.3,9.8,3.7,22.3,4.6
COc1c(C)cc(C(O)c2ncc(-c3ccc4ccccc4c3)[nH]2)cc1C (stereo not drawn),-12.4,-8.9,-10.1,.,1.4,27.9
O=C(N/N=C(\c1ccccc1)c1ccccn1)c1ccccc1Cl,-11.1,14.8,10.5,59.3,95.4*,54.0*
O=C(Oc1c(Cl)cc(Cl)c2cccnc12)c1ccco1,8.3,-0.5,-11.7,23.8,63.9,55.6*
COCCNC(=S)Nc1cc(OC)c(OC)cc1C#N,5.3,-4.1,21.7,7.0,2.9,1.1
COc1ccc2oc(C(=O)N3CCc4ccccc43)c(C)c2c1,-54.8*,-26.2,-72.4,-25.9,23.1,-145.7
CN(Cc1ccccc1)C(=O)c1ccc(NC(=O)C2CCN(C(=O)OC(C)(C)C)CC2)cc1,7.8,-17.7,-1.4,33.8,55.5,49.4
Cn1c(N)c(C(=O)COC(=O)c2cc(S(=O)(=O)N3CCOCC3)ccc2F)c(=O)n(C)c1=O,-10.4,-8.2,-14.6,82.2*,14.4,88.9*
O=C(NC(=S)Nc1cc(Cl)ccc1Cl)c1ccco1,12.2,-32.2,-179.9,.,-37.7,-85.8
COc1ccc(C(=O)/C=C/Sc2nc3ccccc3o2)cc1,-10.0,54.4*,26.2,48.7,.,90.8*
CCOC(=O)/C=C(\C)Sc1cc(O)c2ccccc2c1O,-42.7,88.5*,0.2,82.9*,65.7,37.5
Cc1ccc(NC(=O)COCC(=O)Nc2ccc(F)cc2)cc1,0.2,-18.0,0.0,-7.6,-14.3,16.9
CCN1CCN(S(=O)(=O)c2ccc(Cl)c(C(=O)N(C)Cc3cccs3)c2)CC1,-51.8*,7.4,8.0,-9.1,-6.3,3.0
Cc1cc(NC(=O)Nc2cccc([N+](=O)[O-])c2)no1,9.4,5.0,-39.3,-6.1,14.8,-56.1
NC(=O)/C(=C\c1cccnc1)NC(=O)c1ccccc1,0.1,11.3,7.6,14.5,0.0,13.2
